Experiment [1] is described as follows: Nuclear factor erythroid 2-related factor 2/antioxidant responsive element (Nrf2/ARE) small molecule agonists: qHTS cell viability counter screen in human keratinocytes (AID 1919968; active means well fitted curve in the direction sought with a large enough effect in the repeat runs; an effect the other way counts as inactive or inconclusive; further: nearly all actives have a fitted effect of over 55% in size). The method in brief:
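Seed 1,500 KeratinoSens cells per well, then incubate 5 h at 37 C/5% CO2. Add compounds in DMSO and incubate 23 h. Add CellTiter-Fluor, wait 1 h and read fluorescence.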
On the technique in general: Quantitative high-throughput screening tests each substance at several concentrations.

Experiment [2] can be described thus: Nuclear factor erythroid 2-related factor 2/antioxidant responsive element (Nrf2/ARE) small molecule agonists: luciferase reporter gene qHTS assay in human keratinocytes (AID 1919969). Further: nearly all actives have a fitted effect of over 35% in size. Further: potency means the concentration at half of the fitted maximal effect.
Experiment [3] concerns the target Gonadotropin-releasing hormone receptor (Homo sapiens) (UniProt P30968). Put plainly: Human gonadotropin-releasing hormone receptor (GnRHR) small molecule agonists, calcium flux assay in GnRHR-HEK293 cells (AID 1920063). Further: nearly all actives have a fitted effect of over 35% in size. The method in brief:
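Cells: HEK293 stably expressing human GnRHR. Steps: overnight (18 h) culture, 1 h calcium dye loading at 37 C, compound addition, kinetic fluorescence read at 480/540 nm. Each compound tested at 15 concentrations in triplicate.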
In general terms: A change in cytosolic calcium serves as a functional read-out for many receptors and channels.

Experiment [4] has as its target KiSS-1 receptor (Homo sapiens) (UniProt Q969F8). Put plainly: Human kisspeptin (KISS1R) small molecule agonists, calcium flux assay in KISS1R-HEK293 cells (AID 1920064; active means well fitted curve in the direction sought with a large enough effect in the repeat runs; an effect the other way counts as inactive or inconclusive). The essentials: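 Cells plated and incubated 18 h; dye added, 1 h at 37 C; compounds in DMSO pinned in; signal read at 480/540 nm every second for 3 min. Each compound tested at 15 concentrations in triplicate.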

Experiment [5] is described as follows: p53 small molecule agonists, cell-based qHTS assay with human liver microsomes (AID 1963577).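 Further: p53 response element beta-lactamase reporter cells with liver microsomes plus NADPH.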 The method in brief:
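Cells carrying a p53-responsive bla reporter were rested 5 h (37 C, 5% CO2) before compound transfer. Human liver microsomes plus NADPH, 0.5 mg/mL final apiece, supplied metabolism during the 16 h 37 C exposure.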

Experiment [6] is described as follows: p53 small molecule agonists, cell-based qHTS assay with human liver microsomes: qHTS cell viability counter screen (AID 1963579). Further: nearly all actives have a fitted effect of over 45% in size. The essentials: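 Seed p53RE-bla cells at 4,000 per well; incubate 5 h at 37 C; add compound, human liver microsomes and NADPH; incubate 16 h at 37 C; add CellTiter-Glo; after 30 min at room temperature, read luminescence.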
Experiment [7] is described as follows: p53 small molecule agonists, cell-based qHTS assay with rat liver microsomes: qHTS cell viability counter screen (AID 1963580). Further: nearly all actives have a fitted effect of over 45% in size. The method in brief:
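HCT-116 p53RE-bla, 4,000 cells/well, 5 h pre-incubation; cpd + rat liver microsomes 0.5 mg/mL + NADPH 0.5 mg/mL (final); 16 h, 37 C; CellTiter-Glo, 30 min RT; luminescence.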

Experiment [8] can be described thus: p53 small molecule agonists, cell-based qHTS assay: qHTS cell viability counter screen (AID 1963581). Further: nearly all actives have a fitted effect of over 45% in size. The method in brief: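 Cells: HCT-116 with p53 response element-driven beta-lactamase. Treatment: 16 h, 37 C, compounds in DMSO. Read: CellTiter-Glo luminescence after 30 min RT.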
Experiment [9] can be described thus: p53 small molecule agonists, cell-based qHTS assay (AID 1963582; active means well fitted activation curve with a large enough effect in the signal ratio in the repeat runs, not every such curve was filed as active; the % refers to the signal ratio). The method in brief: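 Quantitative HTS in p53RE-bla cells: after a 5 h settling period, compounds delivered in DMSO were left on cells for 16 h at 37 C, and reporter induction was measured as fluorescence following 2 h substrate loading.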
Experiment [10] addresses 5-hydroxytryptamine receptor 2A (Homo sapiens) (UniProt P28223). Put plainly: 5-hydroxytryptamine receptor 2A (HTR2A) small molecule antagonists, cell-based qHTS assay (AID 1963586). Further: nearly all actives have a fitted effect of over 45% in size. The method in brief:
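Antagonist-mode intracellular calcium assay: DOI (4 nM) added after 5 min compound pre-incubation at room temperature to dye-loaded HTR2A-CHO cells. Fluorescence followed for 3 min, sampled every second.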

Experiment [11] has the same target. Put plainly: 5-hydroxytryptamine receptor 2A (HTR2A) small molecule agonists, cell-based qHTS assay (AID 1963587). Further: nearly all actives have a fitted effect of over 30% in size. The essentials:
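Kinetic calcium-flux fluorescence (2 min, 1 sec intervals) after compound addition in agonist mode. HTR2A-CHO cells were cultured 18 h, then dye-loaded 1 h at 37 C.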

The target in experiment [12] is Muscarinic acetylcholine receptor M1 (Homo sapiens) (UniProt P11229). Put plainly: Cholinergic receptor muscarinic 1 (CHRM1) small molecule antagonists, cell-based qHTS assay (AID 1963588). Further: nearly all actives have a fitted effect of over 40% in size. The essentials:
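CHRM1-CHO calcium-flux assay, antagonist mode. Cells were seeded 18 h, dye-loaded 1 h at 37 C and given compound for 5 min at RT, then acetylcholine was added at 50nM. FDSS fluorescence was read 3 min; 15 concentrations, three runs.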

Experiment [13] has the same target. Put plainly: Cholinergic receptor muscarinic 1 (CHRM1) small molecule agonists, cell-based qHTS assay (AID 1963589). Further: nearly all actives have a fitted effect of over 35% in size. The essentials: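 Agonist-mode qHTS in CHO cells stably carrying human muscarinic M1. Intracellular calcium is tracked by fluorescence every second after compound transfer; each compound runs at 15 concentrations in three independent runs.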
Experiment [14] is described as follows: cAMP Responsive Elements (CRE) small molecule agonists, cell-based qHTS assay (AID 1963590). The essentials: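 Agonist mode qHTS in CRE-bla HEK 293T cells: compounds dosed from DMSO for 3 h at 37 C/5% CO2, followed by LiveBLAzer B/G FRET substrate for 2 h at room temperature.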
Experiment [15] in a line: cAMP Responsive Elements (CRE) small molecule antagonists, cell-based qHTS assay (AID 1963591; active means well fitted inhibition curve with a large enough effect in the signal ratio in the repeat runs, not every such curve was filed as active; the % refers to the signal ratio). The essentials: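 Antagonist mode: test compounds are co-incubated with the adenylyl cyclase activator NKH477 (0.25 uM final) on CRE-bla HEK293T cells for 3 h at 37 °C, followed by LiveBLAzer substrate loading.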
Experiment [16] concerns the target Beta-2 adrenergic receptor (Homo sapiens) (UniProt P07550). Put plainly: Adrenergic beta2 receptor (ADRB2) small molecule antagonists, cell-based qHTS assay (AID 1963592). Further: series mostly up to about 92 µM; nearly all actives have a fitted effect of over 50% in size. The method in brief:
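Cells (CHO, stable ADRB2 overexpression) incubated 18-20hr at 37C; compounds added from DMSO; agonist mix (1nM isoproterenol, 100uM IBMX, 25uM Ro-20-1724) added; 0.5hr RT; d2-cAMP and anti-cAMP-cryptate added; 1hr RT; 665/615 nm read.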

Experiment [17] has as its target D(2) dopamine receptor (Homo sapiens) (UniProt P14416). Put plainly: Dopamine D2 receptor (DRD2) small molecule agonists, cell-based qHTS assay (AID 1963594). Further: nearly all actives have a fitted effect of over 35% in size. The essentials:
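cAMP accumulation in DRD2-HEK293 cells measured by HTRF after 1 h detection; compounds added 10 min before NKH477 (200nM […]) forskolin-analogue stimulation, 30 min at room temperature, with Ro20-1724 present at 0.1 mM final.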

The target is the same in experiment [18]. Put plainly: Dopamine D2 receptor (DRD2) small molecule antagonists, cell-based qHTS assay (AID 1963595; active means well fitted inhibition curve with a large enough effect in the signal ratio in the repeat runs, with a control signal flat; the % refers to the signal ratio). The method in brief: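 Cells were plated and grown for 24 h at 37 °C. Ro20-1724 (0.1 mM final) went in first, then compound for 10 min. NKH477 (200 nM) with quinpirole (12 nM) followed for 30 min at RT, then HTRF detection reagents for 1 h.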
Experiment [19] has as its target Beta-2 adrenergic receptor (Homo sapiens) (UniProt P07550). Put plainly: Adrenergic beta2 receptor (ADRB2) small molecule agonists, cell-based qHTS assay (AID 1963593).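 Further: CHO cells stably overexpressing human ADRB2.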 The method in brief: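 CHO cells stably over-expressing ADRB2 were plated overnight at 37C, then dosed with compounds plus a stimulation mix containing 100uM IBMX and 25uM Ro-20-1724 for 0.5hr at room temperature. cAMP was measured by HTRF competition, 1hr.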

Results on 7 compounds are retold here after PubChem BioAssay (Tox21).

The structures appear in SMILES notation. Records with an inconclusive call do not appear. Calls of active or inactive are those of the source. Unless noted, the call rests on the fitted dose curve.

Beta-2 adrenergic receptor (Homo sapiens), sequence (P07550 whole entry, looked up): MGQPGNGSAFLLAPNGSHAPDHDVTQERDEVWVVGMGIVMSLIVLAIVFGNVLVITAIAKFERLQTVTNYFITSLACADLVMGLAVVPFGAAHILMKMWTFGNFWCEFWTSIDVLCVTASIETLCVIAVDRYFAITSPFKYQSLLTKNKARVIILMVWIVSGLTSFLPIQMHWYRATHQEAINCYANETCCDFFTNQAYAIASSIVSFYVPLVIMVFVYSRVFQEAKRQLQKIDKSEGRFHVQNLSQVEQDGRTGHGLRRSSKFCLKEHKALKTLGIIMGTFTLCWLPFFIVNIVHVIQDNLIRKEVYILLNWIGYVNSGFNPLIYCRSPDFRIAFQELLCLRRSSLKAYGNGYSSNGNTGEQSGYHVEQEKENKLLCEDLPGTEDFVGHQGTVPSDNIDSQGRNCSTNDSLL
KiSS-1 receptor (Homo sapiens), sequence (Q969F8 whole entry, looked up): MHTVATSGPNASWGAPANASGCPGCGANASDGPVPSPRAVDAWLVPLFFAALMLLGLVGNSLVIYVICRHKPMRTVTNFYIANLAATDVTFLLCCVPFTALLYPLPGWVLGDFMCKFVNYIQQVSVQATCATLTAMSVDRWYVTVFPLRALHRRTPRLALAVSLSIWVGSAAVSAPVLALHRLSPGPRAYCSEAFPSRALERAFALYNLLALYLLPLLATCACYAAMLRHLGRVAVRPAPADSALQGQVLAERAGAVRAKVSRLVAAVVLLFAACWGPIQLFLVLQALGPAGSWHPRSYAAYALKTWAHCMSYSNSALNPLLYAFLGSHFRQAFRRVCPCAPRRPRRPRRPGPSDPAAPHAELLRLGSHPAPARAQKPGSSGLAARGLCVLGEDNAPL
5-hydroxytryptamine receptor 2A (Homo sapiens), sequence (P28223 whole entry, looked up): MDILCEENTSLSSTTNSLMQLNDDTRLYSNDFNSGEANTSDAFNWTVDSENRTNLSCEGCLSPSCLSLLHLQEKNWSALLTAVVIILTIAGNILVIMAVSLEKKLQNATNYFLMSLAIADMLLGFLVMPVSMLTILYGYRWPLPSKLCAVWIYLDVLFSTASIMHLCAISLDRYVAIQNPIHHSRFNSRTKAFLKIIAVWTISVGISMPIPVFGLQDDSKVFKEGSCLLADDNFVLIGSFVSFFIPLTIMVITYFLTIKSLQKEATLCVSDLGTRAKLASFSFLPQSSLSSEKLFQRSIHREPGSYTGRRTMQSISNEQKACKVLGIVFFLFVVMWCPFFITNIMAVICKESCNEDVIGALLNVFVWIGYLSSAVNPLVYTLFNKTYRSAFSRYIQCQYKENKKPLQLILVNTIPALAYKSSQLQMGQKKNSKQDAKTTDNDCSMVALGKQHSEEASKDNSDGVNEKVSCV
D(2) dopamine receptor (Homo sapiens), sequence (P14416 whole entry, looked up): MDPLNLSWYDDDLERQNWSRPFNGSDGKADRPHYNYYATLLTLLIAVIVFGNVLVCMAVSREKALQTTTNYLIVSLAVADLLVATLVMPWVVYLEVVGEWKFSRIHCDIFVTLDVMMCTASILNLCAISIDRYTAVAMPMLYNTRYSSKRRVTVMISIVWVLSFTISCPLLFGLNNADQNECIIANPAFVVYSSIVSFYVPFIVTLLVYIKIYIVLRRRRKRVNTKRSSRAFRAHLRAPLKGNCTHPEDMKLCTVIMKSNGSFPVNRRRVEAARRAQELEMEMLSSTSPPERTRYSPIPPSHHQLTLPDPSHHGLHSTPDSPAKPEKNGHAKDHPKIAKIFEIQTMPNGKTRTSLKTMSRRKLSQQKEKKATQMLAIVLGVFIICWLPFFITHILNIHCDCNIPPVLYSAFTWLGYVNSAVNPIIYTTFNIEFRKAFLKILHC
Gonadotropin-releasing hormone receptor (Homo sapiens), sequence (P30968 whole entry, looked up): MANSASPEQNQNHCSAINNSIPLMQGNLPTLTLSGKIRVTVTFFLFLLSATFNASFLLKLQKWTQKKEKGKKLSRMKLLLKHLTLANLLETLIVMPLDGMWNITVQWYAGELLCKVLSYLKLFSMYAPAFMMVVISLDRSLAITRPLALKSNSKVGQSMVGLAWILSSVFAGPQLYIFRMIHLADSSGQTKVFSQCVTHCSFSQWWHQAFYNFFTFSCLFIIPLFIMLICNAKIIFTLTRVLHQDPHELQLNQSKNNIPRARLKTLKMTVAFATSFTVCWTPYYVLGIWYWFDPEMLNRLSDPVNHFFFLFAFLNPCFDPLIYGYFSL
Muscarinic acetylcholine receptor M1 (Homo sapiens), sequence (P11229 whole entry, looked up): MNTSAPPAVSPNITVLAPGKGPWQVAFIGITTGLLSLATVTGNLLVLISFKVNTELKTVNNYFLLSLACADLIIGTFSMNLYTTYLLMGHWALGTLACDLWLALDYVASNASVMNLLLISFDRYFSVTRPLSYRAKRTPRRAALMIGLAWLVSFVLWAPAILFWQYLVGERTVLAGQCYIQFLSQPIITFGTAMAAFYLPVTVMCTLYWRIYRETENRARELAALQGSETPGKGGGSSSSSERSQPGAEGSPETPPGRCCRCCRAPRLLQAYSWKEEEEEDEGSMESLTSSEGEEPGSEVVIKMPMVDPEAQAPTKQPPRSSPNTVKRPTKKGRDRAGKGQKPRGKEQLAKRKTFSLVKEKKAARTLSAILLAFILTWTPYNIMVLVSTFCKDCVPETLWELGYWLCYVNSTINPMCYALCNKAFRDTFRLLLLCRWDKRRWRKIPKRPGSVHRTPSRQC

In the case of `c1ccc(SCCSc2ccccc2)cc1`, the Potency entry in experiment [1], in experiment [3], in experiment [4], in experiment [5], in experiment [6] and in experiment [7] was “inactive” in each case. In addition, the Potency entry in experiment [8], in experiment [9], in [10], in experiment [11], in [12] and in [13] was “inactive” in each case. The Potency entry in experiment [14], in experiment [15], in experiment [16], in experiment [17] and in [18] was “inactive” each time. Also, the Potency in experiment [2] was 12.1 µM (active).

In the case of `C=Cc1ccccn1`, the Potency entry in [1], in [2], in [3], in experiment [4], in experiment [5] and in experiment [6] was “inactive” in each case. The Potency entry in [7], in experiment [8], in experiment [9], in experiment [10], in experiment [11] and in [12] was “inactive” each time. The Potency entry in [13], in experiment [14], in experiment [15], in [16], in experiment [17] and in [18] was “inactive” each time.

With `CC(=O)c1ccc2c(c1)CCCC2`, the Potency result in experiment [1], in [2], in experiment [3], in experiment [4], in experiment [5] and in experiment [6] was “inactive” in each case. Also, the Potency entry in experiment [7], in [8], in experiment [9], in experiment [10], in experiment [11] and in [12] was “inactive” each time. Further, the Potency result in experiment [13], in experiment [14], in experiment [15], in [16], in [19] and in [17] was “inactive” each time. Further, in experiment [18], the Potency entry was “inactive”.

As to `COc1ccc(C)cc1`, the Potency entry in experiment [1], in experiment [2], in experiment [3], in [4], in [5] and in [6] was “inactive” throughout. In addition, the Potency entry in experiment [7], in [8], in experiment [9], in experiment [10], in [11] and in experiment [13] was “inactive” each time. The Potency result in experiment [14], in [15], in experiment [16], in [19], in experiment [17] and in experiment [18] was “inactive” throughout.

Take `C=C(C)C(=O)OCCC[Si](Cl)(Cl)Cl`: the Potency entry in experiment [1], in experiment [2], in [3], in [4], in experiment [5] and in [6] was “inactive” each time. The Potency entry in experiment [7], in experiment [8], in [9], in experiment [11], in experiment [12] and in experiment [13] was “inactive” throughout. Also, the Potency entry in experiment [14], in [15], in [16], in experiment [19], in [17] and in [18] was “inactive” each time.

Take `COc1ccc2cccc(CCNC(C)=O)c2c1`: the Potency entry in [1], in [2], in experiment [3], in [4], in experiment [5] and in [6] was “inactive” throughout. For the same compound, the Potency result in experiment [7], in [8], in experiment [9], in [10], in [11] and in experiment [12] was “inactive” throughout. Moreover, the Potency result in experiment [13], in [14], in experiment [15], in experiment [16], in [19] and in [17] was “inactive” in each case. The Potency result in [18] was “inactive”.

Regarding `CC(C)OC=O`, the Potency result in [1], in [2], in [3], in experiment [4], in [5] and in [6] was “inactive” throughout. In addition, the Potency entry in experiment [7], in experiment [8], in experiment [9], in [10], in [11] and in [13] was “inactive” each time. Further, the Potency entry in [14], in experiment [15], in [16], in [19], in [17] and in experiment [18] was “inactive” each time.
